Test results from PubChem BioAssay (NCI).
This is part of a sample that, as a whole, favours compounds with a hit. Of some 83,000 tested, about 20% had one in any assay.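 The endpoint reported here, percent growth, reads 100 for growth as untreated, 0 for no net growth and -100 for all cells dead.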 Unmarked numbers belong to inactive results. The source made the active and inactive calls. Rule for the calls: active = growth percent below 10; inactive = the rest.

Columns and labels:
Assay in all cases: NCI-60 one-dose screen, 48 h (100 = growth as untreated, 0 = no growth, -100 = all killed)
HCT-15 colon = settings: 10 µM unless noted
HT29 colon = settings: 10 µM unless noted
SNB-75 CNS = settings: 10 µM unless noted
SNB-19 CNS = settings: 10 µM unless noted
U251 CNS = settings: 10 µM unless noted
PC-3 prostate = settings: 10 µM unless noted
SK-MEL-5 melanoma = settings: 10 µM unless noted
UACC-62 melanoma = settings: 10 µM unless noted
LOX IMVI melanoma = settings: 10 µM
SK-MEL-28 melanoma = settings: 10 µM unless noted
SK-MEL-2 melanoma = settings: 10 µM unless noted
SN12C renal = settings: 10 µM unless noted
UO-31 renal = settings: 10 µM unless noted
TK-10 renal = settings: 10 µM unless noted
ACHN renal = settings: 10 µM unless noted
CAKI-1 renal = settings: 10 µM unless noted
A498 renal = settings: 10 µM unless noted
CCRF-CEM leukemia = settings: 10 µM unless noted
MOLT-4 leukemia = settings: 10 µM unless noted
EKVX NSCLC = settings: 10 µM unless noted

SMILES	growth (HCT-15 colon)	growth (HT29 colon)	growth (SNB-75 CNS) [%]	growth (SNB-19 CNS) [%]	growth (U251 CNS)	growth (PC-3 prostate)	growth (SK-MEL-5 melanoma)	growth (UACC-62 melanoma)	growth (LOX IMVI melanoma)	growth (SK-MEL-28 melanoma)	growth (SK-MEL-2 melanoma)	growth (SN12C renal)	growth (UO-31 renal)	growth (TK-10 renal)	growth (ACHN renal)	growth (CAKI-1 renal)	growth (A498 renal)	growth (CCRF-CEM leukemia)	growth (MOLT-4 leukemia)	growth (EKVX NSCLC) [%]
O=C1C=C[C@H](O)[C@@]2(CO)O[C@@H]12	104%	53.9%	81	100	91.4%	82.3%	100%	65.8%	66.7%	42.1%	-12.4% (active)	88.7%	48.1%	109%	76.7%	40%	101%	-51% (active)	26.9%	–
O=S(=O)(O)c1cccc2cccnc12	117%	122%	98.2	106	113%	86.8%	107%	109%	107%	97.3%	108%	103%	76.8%	118%	111%	96.1%	104%	103%	100%	–
OCC1OC(n2ccc3c2ncn2ncnc32)C(O)C1O (stereo unspecified)	26.9%	14.2%	58.6	50.3	78.6%	14.6%	45.4%	61.2%	12.9%	92.5%	67.7%	27.5%	27.6%	22.2%	29%	43.5%	-5.58% (active)	14.1%	16.1%	–
CCCCCC#CC(=O)O	105%	99.5%	99.7	108	98.4%	98.2%	111%	104%	104%	113%	107%	105%	–	104%	97.1%	–	105%	102%	101%	99.8
O=C(O)c1ccc([N+](=O)[O-])cc1S(=O)(=O)O	106%	99%	118	105	94.9%	100%	99.7%	101%	98.1%	103%	95.9%	103%	102%	99.3%	106%	110%	108%	81.2%	105%	–
Cc1ccc(C(C)C)c(OCC(=O)O)c1	101%	109%	99.3	104	96.1%	98.7%	100%	100%	102%	106%	118%	100%	97%	107%	112%	110%	73.6%	96.8%	111%	–
CC1(C)CCC(C)(C)NC(=S)N1	98.7%	107%	105	102	104%	100%	105%	105%	96.1%	109%	94.1%	97.1%	88.2%	98%	104%	100%	112%	102%	97.5%	–
C=CC(C)C(C)(C)O (stereo unspecified)	104%	101%	101	109	103%	100%	107%	102%	99.2%	113%	100%	109%	–	104%	106%	94.5%	91.4%	–	95.2%	105
C1=NCCc2ccccc21	107%	117%	76.4	109	92.9%	87.7%	95.3%	114%	100%	110%	99.7%	102%	84.3%	119%	101%	99.7%	59.9%	96.8%	101%	–
Cc1ccc(S(=O)(=O)NC(=O)NCCSSCCNC(=O)NS(=O)(=O)c2ccc(C)cc2)cc1	96.7%	108%	85.5	99.4	98.6%	96.6%	97.8%	101%	98.2%	109%	112%	100%	90.3%	102%	96.2%	96.5%	93.1%	99.1%	110%	–
C1C[S+]2CC[S+]1CC2	105%	98.9%	117	103	96.4%	101%	98.8%	104%	95.8%	118%	101%	101%	106%	97.9%	99.2%	108%	105%	89.9%	–	–
CCOC(C=O)OCC	102%	99.7%	98.5	106	97.4%	95.1%	106%	104%	94.1%	116%	102%	102%	94.4%	93.1%	112%	97.8%	93.3%	99.1%	85.2%	–
CCCCCCCCCCC(=O)CCCCCCCCCC	99.7%	104%	95.9	109	101%	97.8%	102%	105%	94.6%	106%	111%	102%	85.8%	98.8%	96.7%	95%	107%	90%	92%	–
CSc1nc2[nH]ncc2c(=O)[nH]1	99.7%	107%	103	103	103%	107%	92.8%	107%	97.2%	106%	111%	101%	101%	104%	110%	103%	75.4%	118%	110%	–
COC1OC(C(O)C(O)CO)C(O)C(O)C1O (stereo unspecified)	99.1%	100%	95.6	105	98.9%	95.6%	107%	102%	102%	101%	99.5%	94.1%	97.1%	107%	101%	95.6%	107%	95.4%	105%	–
O=c1cc(Cl)nc2ccccn12	109%	111%	109	103	107%	96.7%	105%	117%	103%	101%	110%	102%	–	105%	110%	96.1%	–	119%	106%	102
Oc1ccc(CCC2CCNc3ccccc32)cc1 (stereo unspecified)	83.2%	93.7%	76.6	87.2	71.5%	60.7%	58%	72%	81.1%	94.4%	86.7%	86%	–	93.2%	66.9%	–	69.2%	69.1%	84.8%	53.5

SMILES	growth (HCT-15 colon)	growth (HT29 colon)	growth (SNB-75 CNS) [%]	growth (SNB-19 CNS) [%]	growth (U251 CNS)	growth (PC-3 prostate)	growth (SK-MEL-5 melanoma)	growth (UACC-62 melanoma)	growth (LOX IMVI melanoma)	growth (SK-MEL-28 melanoma)	growth (SK-MEL-2 melanoma)	growth (SN12C renal)	growth (UO-31 renal)	growth (TK-10 renal)	growth (ACHN renal)	growth (CAKI-1 renal)	growth (A498 renal)	growth (CCRF-CEM leukemia)	growth (MOLT-4 leukemia)	growth (EKVX NSCLC) [%]
CC(C)(N)CO[C@H]1C[C@H]2CC[C@@]1(C)C2(C)C	90.7%	101%	89.3	103	96.6%	88.8%	86.1%	101%	98.6%	94.7%	108%	100%	91.8%	105%	100%	97%	81.7%	105%	107%	–
O=C(Nc1ccccc1)c1ccco1	105%	100%	87	107	96.1%	100%	104%	104%	97.6%	105%	99.1%	109%	86.1%	98.9%	107%	95.9%	–	107%	93.5%	–
CCC(/C=C\C(C)=O)CC	101%	107%	99	99.5	96.6%	91.3%	102%	106%	97.4%	101%	112%	98.3%	92.3%	102%	102%	100%	90.4%	105%	112%	–
C=COC(=O)CCOCC(CC)CCCC (stereo unspecified)	104%	104%	97.2	104	102%	98.2%	107%	99.5%	98.8%	113%	96.9%	104%	79.5%	103%	106%	96.5%	91.9%	–	93.9%	–
C=C1CC2(OC1=O)C(=O)N(C)c1ccc(I)cc12 (stereo unspecified)	-53.7% (active)	-74.7% (active)	38.4	64	2.89% (active)	-76.6% (active)	-92% (active)	-61.2% (active)	-65.4% (active)	-93.6% (active)	-73.1% (active)	-12% (active)	-66% (active)	-80.9% (active)	-84.5% (active)	-91.3% (active)	-13.6% (active)	–	-50.1% (active)	–
Cc1ccc[n+](CCC(N)=O)c1	111%	98.1%	87	104	87.4%	86.1%	102%	101%	82%	99.9%	97.7%	92%	85.9%	94.9%	105%	91.6%	–	90.8%	90.9%	–
O=[N+]([O-])c1c(Cl)ncnc1Cl	100%	107%	87.7	106	95.9%	90.3%	111%	110%	107%	105%	110%	111%	101%	107%	94.8%	–	90%	99.1%	112%	–
CC(=O)c1cccc(O)c1	101%	92.1%	91.4	108	97.2%	106%	100%	109%	94.6%	109%	103%	107%	90.5%	90%	103%	97.9%	38.3%	106%	95.9%	–
CCN(CC)CCN1CNC(=S)NC1	106%	104%	107	104	105%	101%	104%	105%	95.8%	114%	95.1%	98.4%	83.7%	103%	102%	106%	105%	97.8%	97.1%	–
Cc1ccc(NCN2C(=O)c3ccccc3C2=O)c(C)n1	115%	104%	116	113	103%	101%	100%	109%	104%	116%	124%	111%	87.3%	119%	117%	105%	–	–	104%	–
CC(=O)c1cccs1	99.5%	99.8%	96	102	101%	98.3%	110%	94.2%	93.1%	98.1%	112%	96.8%	106%	103%	102%	102%	76.6%	113%	95.4%	–
Cc1[nH]nc(C(N)=O)c1[N+](=O)[O-]	95.2%	108%	99.6	93.2	103%	100%	91.2%	90.3%	97.2%	93.2%	119%	98.4%	96.8%	106%	99.3%	102%	78.4%	105%	109%	–
CC(=O)OC/C(C)=C\CC(C)COC(C)=O (stereo unspecified)	98.8%	113%	81.5	94.9	101%	93.9%	104%	101%	98.8%	94.6%	113%	99.6%	87.7%	112%	96.9%	96.3%	95.7%	96.9%	111%	–
COc1cccc2c1Cc1ccccc1-2	114%	100%	110	94.4	103%	91.1%	100%	99.3%	80.3%	115%	110%	108%	88.6%	134%	114%	98.3%	–	104%	113%	–
CC(=O)NC(CCc1ccc(Cl)c(Cl)c1)c1cccc(O)c(=O)c1 (stereo unspecified)	29.9%	27.6%	18.7	23.7	13.7%	38.9%	-31.8% (active)	-57.7% (active)	-2.69% (active)	19.5%	17.8%	12.4%	-20.9% (active)	25.8%	17.5%	-0.0278% (active)	36%	4.93% (active)	4.68% (active)	–
CC(=O)c1cccc(NS(=O)(=O)c2ccc(C)cc2)c1	43.2%	30.2%	61.9	90	61.2%	78.9%	60.2%	84.4%	66.5%	78.5%	77.9%	89.1%	77%	90.3%	106%	81.6%	–	84%	73.9%	–
S=C=Nc1ccc2ccccc2c1	96.6%	105%	94.5	101	97.8%	102%	106%	102%	94.2%	111%	106%	111%	85.1%	109%	100%	87.7%	–	106%	98.1%	–
